Molecules are shown by their SMILES. About 83,000 compounds went through this panel and 20% of them were active in at least one assay; those are over-represented in the sample as a whole.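 96-well plates, one dose, 48 hours. Percent growth reported; active if below 10.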 Unmarked numbers belong to inactive results. Calls of active or inactive are those of the source.

Among the test systems are NCI-H23 lung; NCI-H226 lung; NCI-H322M lung; HOP-62 NSCLC; NCI-H460 lung; HOP-92 NSCLC; NCI-H522 lung; A549/ATCC NSCLC; 786-0 renal; COLO 205 colon; DU-145 prostate; K-562 leukemia; MALME-3M melanoma; MDA-MB-231 breast; RXF 393 renal; SF-268 CNS; SF-295 CNS; SF-539 CNS; UACC-257 melanoma; M14 melanoma.
Common to all, as to assay: NCI-60 one-dose screen, 48 h (100 = growth as untreated, 0 = no growth, -100 = all killed)
What all share (conditions): 10 µM unless noted

As for `COc1ccc(C/C(C)=C(\c2ccc(O)cc2)c2ccc(OCCCN(C)C)cc2)cc1`, the growth in the test with NCI-H23 lung is 91.8%; in the test with NCI-H226 lung, 94.2%; with NCI-H322M lung, 94%; with HOP-62 NSCLC, 111%; in the test on NCI-H460 lung, 93.7%; with HOP-92 NSCLC it was 68.7%. Besides, the growth in the test on NCI-H522 lung was 91.5%; in the test with A549/ATCC NSCLC it was 90.6%; in the test with 786-0 renal, 101%; with COLO 205 colon, 97%; in the test with DU-145 prostate, 101%; in the test on K-562 leukemia, 70.4%. Besides, the growth is 97.1% with MALME-3M melanoma; 106% in the test with MDA-MB-231 breast; 89.5% in the test on RXF 393 renal; 88.1% in the test with SF-268 CNS; 104% with SF-295 CNS; 107% in the test with SF-539 CNS. Besides, the growth is 92.4% in the test on UACC-257 melanoma and 99.4% in the test on M14 melanoma.

On to `CC[C@]12CN3CCc4c([nH]c5ccccc45)[C@@](C(=O)OC)(c4cc5c(cc4OC)N(C)[C@H]4[C@@](O)(C(=O)OC)[C@H](OC(C)=O)[C@]6(CC)C=CCN7CC[C@]54[C@@H]76)CC(C3)[C@H]1O2` (stereo not given in full), for which the growth was 21.1% in the test on NCI-H23 lung; 42.6% with NCI-H226 lung; 41% in the test on NCI-H322M lung; 50.9% in the test with HOP-62 NSCLC; -27.3% (active) with NCI-H460 lung; 9.26% (active) with HOP-92 NSCLC. Also, the growth in the test with NCI-H522 lung was -5.19% (active); with A549/ATCC NSCLC, 20.9%; in the test on 786-0 renal, 19.6%; in the test with COLO 205 colon, -49.9% (active); with DU-145 prostate, -21.8% (active); in the test on K-562 leukemia it was 16.6%. In addition, the growth in the test with MALME-3M melanoma was 56.1%; in the test with MDA-MB-231 breast, -28.8% (active); in the test on RXF 393 renal, 10.2%; in the test with SF-268 CNS, 26.4%; in the test with SF-295 CNS, -22.9% (active); with SF-539 CNS, 2.86% (active). The values for the growth with UACC-257 melanoma and with M14 melanoma were 42.3% and -29.3% (active), respectively.

Consider `O=C(Nc1ccc(F)cc1)c1cc2cc(Nc3nc(-c4ccccc4)nc4ccccc34)ccc2oc1=O`, for which the growth in the test on NCI-H23 lung was 90.1%; in the test on NCI-H226 lung it was 102%; with NCI-H322M lung, 100%; with HOP-62 NSCLC it was 84.2%; in the test with NCI-H460 lung it was 113%; in the test with HOP-92 NSCLC, 103%. The growth in the test on NCI-H522 lung was 97.6%; in the test on A549/ATCC NSCLC, 92.5%; in the test on 786-0 renal it was 98.4%; in the test with COLO 205 colon, 123%; in the test on DU-145 prostate it was 108%; in the test with K-562 leukemia, 102%. Besides, the growth with MALME-3M melanoma is 103%; with MDA-MB-231 breast it was 90.6%; in the test with RXF 393 renal it was 115%; in the test on SF-268 CNS, 97.3%; with SF-295 CNS, 108%; in the test on SF-539 CNS, 108%. The growth is 96.6% in the test on UACC-257 melanoma and 102% in the test on M14 melanoma.

Consider `S=c1nc(CS)[nH]c2ccccc12`, for which the growth is 89.5% with NCI-H23 lung; 87.4% in the test on NCI-H226 lung; 95.6% in the test with NCI-H322M lung; 89.6% with HOP-62 NSCLC; 100% in the test on NCI-H460 lung; 96.8% in the test with HOP-92 NSCLC. The growth with NCI-H522 lung was 95.6%; with A549/ATCC NSCLC it was 96.6%; in the test on 786-0 renal, 103%; with COLO 205 colon, 112%; in the test on DU-145 prostate, 108%; in the test with K-562 leukemia it was 104%. The growth with MALME-3M melanoma is 86.6%; in the test on MDA-MB-231 breast, 82.8%; in the test with RXF 393 renal, 109%; in the test on SF-268 CNS, 92.4%; in the test with SF-295 CNS it was 94.6%; in the test with SF-539 CNS it was 94.7%. Moreover, the growth was 95.9% in the test on UACC-257 melanoma and 98.2% in the test on M14 melanoma.

For the molecule `Cc1nc(-n2[nH]c(=O)ccc2=O)sc1N=Nc1ccccc1`, the growth in the test with NCI-H23 lung is 103%; in the test with NCI-H226 lung it was 85.3%; in the test with NCI-H322M lung it was 97.3%; with HOP-62 NSCLC it was 94.3%; in the test on NCI-H460 lung, 102%; in the test on HOP-92 NSCLC it was 96.6%. The growth with NCI-H522 lung was 103%; in the test on A549/ATCC NSCLC, 104%; in the test with 786-0 renal, 94.4%; in the test on COLO 205 colon, 112%; in the test on DU-145 prostate, 112%; with K-562 leukemia, 101%. In addition, the growth is 102% with MALME-3M melanoma; 102% with MDA-MB-231 breast; 97.5% in the test with RXF 393 renal; 104% in the test on SF-268 CNS; 99.3% in the test on SF-295 CNS; 99.8% in the test with SF-539 CNS. The results for the growth with UACC-257 melanoma and in the test on M14 melanoma were 109% and 97.7%, respectively.

For `Cc1c(C(=O)OCCCCOC(=O)c2c(C)n(C)c3scc[n+]23)[n+]2ccsc2n1C`, the growth was 101% in the test on NCI-H23 lung; 91.1% in the test on NCI-H226 lung; 112% in the test on NCI-H322M lung; 109% with HOP-62 NSCLC; 108% with NCI-H460 lung; 88.9% in the test on HOP-92 NSCLC. The growth in the test on NCI-H522 lung is 99.6%; in the test with A549/ATCC NSCLC it was 90.2%; with 786-0 renal, 112%; with COLO 205 colon, 119%; in the test on DU-145 prostate it was 107%; with K-562 leukemia, 92%. Besides, the growth in the test on MALME-3M melanoma was 105%; with MDA-MB-231 breast it was 97.9%; in the test with RXF 393 renal it was 103%; in the test on SF-268 CNS, 108%; with SF-295 CNS it was 93.2%; with SF-539 CNS it was 105%. Moreover, the growth with UACC-257 melanoma is 96.5%; in the test on M14 melanoma, 110%.

Turning to `CN(Cc1ccccc1)c1nc(Cl)c(C2CC(c3ccc(F)cc3)=NN2C=O)s1` (stereo not given), the growth in the test on NCI-H23 lung was 84.2%; in the test on NCI-H226 lung it was 95.9%; in the test on NCI-H322M lung it was 93.1%; with HOP-62 NSCLC, 107%; with NCI-H460 lung, 96.9%; in the test with HOP-92 NSCLC it was 89.5%. Besides, the growth in the test on NCI-H522 lung is 83.3%; with A549/ATCC NSCLC, 94.6%; in the test on 786-0 renal, 93.9%; in the test on COLO 205 colon it was 99.7%; in the test on DU-145 prostate, 104%; in the test with K-562 leukemia, 77.9%. The growth was 105% in the test with MALME-3M melanoma; 97% in the test on MDA-MB-231 breast; 92.9% in the test with RXF 393 renal; 91.2% in the test with SF-268 CNS; 92.2% in the test with SF-295 CNS; 107% in the test on SF-539 CNS. Besides, the growth in the test on UACC-257 melanoma is 103%; in the test on M14 melanoma, 92.8%.

Source of the values: PubChem BioAssay (NCI).
